PubChem BioAssay AID1159580 (chemical genetic matrix, 2015)
In all, about 5,500 compounds went through this assay and about 2,000 (36%) were called active. Another 18% or so got no clear call; they are omitted. No stated cut-off is given here; in the data, active means normalized growth mostly below about 0.91 (no sharp cut-off); inconclusive means no clear call, values can overlap the other calls; inactive means mostly above about 0.92. The list shows a part of the results.

Experiment: chemical genetic growth profiling, strain panel (AID 1159580);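 further: tested at 20 µM; growth read once vehicle control cultures reached saturation at 30 °C; 1 = growth at the plate median or of vehicle wells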
Settings: S. cerevisiae deletion strains, growth OD
[1] = locus YAL021C, strain ccr4, stronger effect = lower value
[2] = locus YAL026C, strain drs2, stronger effect = lower value
[3] = locus YAL030W, strain snc1, stronger effect = lower value
[4] = locus YBL061C, strain skt5, stronger effect = lower value
[5] = locus YBR009C, strain hhf1, stronger effect = lower value
[6] = locus YBR023C, strain chs3, stronger effect = lower value
[7] = locus YBR171W, strain sec66, stronger effect = lower value
[8] = locus YBR231C, strain swc5, stronger effect = lower value
[9] = locus YBR279W, strain paf1, stronger effect = lower value
[10] = locus YCL011C, strain gbp2, stronger effect = lower value
[11] = locus YCL016C, strain dcc1, stronger effect = lower value
[12] = locus YCL069W, strain vba3, stronger effect = lower value
[13] = locus YCR088W, strain abp1, stronger effect = lower value
[14] = locus YDL005C, strain med2, stronger effect = lower value
[15] = locus YDL040C, strain nat1, stronger effect = lower value
[16] = locus YDR001C, strain nth1, stronger effect = lower value
[17] = locus YDR069C, strain doa4, stronger effect = lower value
[18] = locus YDR137W, strain rgp1, stronger effect = lower value
[19] = locus YDR159W, strain sac3, stronger effect = lower value
[20] = locus YDR297W, strain sur2, stronger effect = lower value
[21] = locus YDR334W, strain swr1, stronger effect = lower value
[22] = locus YDR335W, strain msn5, stronger effect = lower value
[23] = locus YDR392W, strain spt3, stronger effect = lower value
[24] = locus YEL003W, strain gim4, stronger effect = lower value
[25] = locus YEL037C, strain rad23, stronger effect = lower value
[26] = locus YEL061C, strain CIN8 (second series), stronger effect = lower value
[27] = locus YER015W, strain faa2, stronger effect = lower value
[28] = locus YER016W, strain bim1, stronger effect = lower value
[29] = locus YER111C, strain swi4, stronger effect = lower value
[30] = locus YER155C, strain BEM2 (second series), stronger effect = lower value
[31] = locus YFR010W, strain ubp6, stronger effect = lower value
[32] = locus YGL167C, strain pmr1, stronger effect = lower value
[33] = locus YGL173C, strain kem1, stronger effect = lower value
[34] = locus YGL227W, strain vid30, stronger effect = lower value
[35] = locus YGL240W, strain doc1, stronger effect = lower value
[36] = locus YGL253W, strain hxk2, stronger effect = lower value
[37] = locus YHR013C, strain ard1, stronger effect = lower value
[38] = locus YHR027C, strain rpn1, stronger effect = lower value
[39] = locus YHR142W, strain chs7, stronger effect = lower value
[40] = locus YJL092W, strain hpr5, stronger effect = lower value
[41] = locus YJL095W, strain BCK1 (second series), stronger effect = lower value
[42] = locus YJL115W, strain asf1, stronger effect = lower value
[43] = locus YJL129C, strain trk1, stronger effect = lower value
[44] = locus YJL154C, strain vps35, stronger effect = lower value
[45] = locus YJL164C, strain tpk1, stronger effect = lower value
[46] = locus YJL166W, strain qcr8, stronger effect = lower value
[47] = locus YKL160W, strain elf1, stronger effect = lower value
[48] = locus YKR026C, strain gcn3, stronger effect = lower value
[49] = locus YKR091W, strain srl3, stronger effect = lower value
[50] = locus YLL001W, strain dnm1, stronger effect = lower value
[51] = locus YLL026W, stronger effect = lower value
[52] = locus YLL041C, strain sdh2, stronger effect = lower value
[53] = locus YLR027C, strain aat2, stronger effect = lower value
[54] = locus YLR221C, strain rsa3, stronger effect = lower value
[55] = locus YLR258W, strain gsy2, stronger effect = lower value
[56] = locus YLR262C, strain YPT6 (second series), stronger effect = lower value
[57] = locus YLR320W, strain mms22, stronger effect = lower value
[58] = locus YLR342W, strain FKS1, stronger effect = lower value
[59] = locus YLR357W, strain rsc2, stronger effect = lower value
[60] = locus YLR370C, strain arc18, stronger effect = lower value
[61] = locus YLR384C, strain iki3, stronger effect = lower value
[62] = locus YML120C, strain ndi1, stronger effect = lower value
[63] = locus YMR058W, strain fet3, stronger effect = lower value
[64] = locus YMR125W, strain sto1, stronger effect = lower value
[65] = locus YMR129W, stronger effect = lower value
[66] = locus YMR205C, strain PFK2, stronger effect = lower value
[67] = locus YMR231W, strain pep5, stronger effect = lower value
[68] = locus YNL071W, strain lat1, stronger effect = lower value
[69] = locus YNL209W, strain ssb2, stronger effect = lower value
[70] = locus YNL248C, strain rpa49, stronger effect = lower value
[71] = locus YNL322C, strain KRE1 (second series), stronger effect = lower value
[72] = locus YNR049C, strain mso1, stronger effect = lower value
[73] = locus YOR001W, strain rrp6, stronger effect = lower value
[74] = locus YOR070C, strain gyp1, stronger effect = lower value
[75] = locus YOR080W, strain dia2, stronger effect = lower value
[76] = locus YOR083W, strain WHI5, stronger effect = lower value
[77] = locus YOR106W, strain vam3, stronger effect = lower value
[78] = locus YOR265W, strain rbl2, stronger effect = lower value
[79] = locus YOR270C, strain vph1, stronger effect = lower value
[80] = locus YOR290C, strain snf2, stronger effect = lower value
[81] = locus YPL051W, strain arl3, stronger effect = lower value
[82] = locus YPL078C, strain atp4, stronger effect = lower value
[83] = locus YPL106C, strain sse1, stronger effect = lower value
[84] = locus YPL240C, strain hsp82, stronger effect = lower value

Measured: normalized growth

CC(=CC1CCC(C)C2CCC(C)=C12)C(=O)O (stereo unspecified)
active: [2] 0.904 | [7] 0.876 | [18] 0.573 | [23] 0.373 | [32] 0.892 | [33] 0.891 | [43] 0.799 | [49] 0.93 | [56] 0.591 | [57] 0.779 | [58] 0.887 | [60] 0.906 | [66] 0.859 | [67] 0.898 | [68] 0.875 | [79] 0.727 | [81] 0.907 | [84] 0.925
inactive: [1] 0.948 | [3] 0.93 | [4] 0.931 | [5] 0.958 | [6] 0.929 | [8] 0.923 | [9] 0.95 | [10] 0.986 | [11] 0.927 | [12] 0.956 | [13] 0.938 | [14] 0.953 | [15] 0.935 | [16] 0.943 | [17] 0.931 | [19] 0.888 | locus YDR195W, strain ref2 1.12 | [20] 0.943 | [21] 0.927 | [22] 0.944 | [24] 0.958 | [25] 0.942 | [26] 0.947 | [27] 0.971 | [28] 0.936 | [29] 0.923 | [30] 0.873 | [31] 0.965 | [34] 0.952 | [35] 0.941 | [36] 0.937 | [37] 0.954 | [38] 0.956 | [39] 0.901 | [40] 0.93 | [41] 0.927 | [42] 0.965 | [44] 0.934 | [45] 0.923 | [46] 0.917 | [47] 0.939 | [48] 0.939 | [50] 0.966 | [51] 0.946 | [52] 0.955 | [53] 0.953 | [54] 0.943 | [55] 0.941 | [59] 1.01 | [61] 0.926 | [62] 0.968 | [63] 0.937 | [64] 0.937 | [65] 0.928 | [69] 0.978 | [70] 0.972 | [71] 0.94 | [72] 0.941 | [73] 0.942 | [74] 0.943 | [75] 0.961 | [76] 0.933 | [77] 0.914 | [78] 0.956 | [80] 0.918 | [82] 0.946 | [83] 1.04

CC(=CC1CCC(C)C2C1=C(C)CC2O)C(=O)O (stereo unspecified)
inactive: [1] 1.01 | [2] 1.04 | [3] 1.01 | [4] 1.02 | [5] 1.01 | [6] 1.02 | [7] 1.02 | [8] 1.02 | [9] 1.02 | [10] 1.02 | [11] 1.01 | locus YCL061C, strain MRC1, stronger effect = lower value 1.02 | [12] 1.01 | [13] 1.01 | [14] 1.03 | [15] 1.01 | [16] 1.01 | [17] 1 | [18] 1.04 | [19] 1.04 | locus YDR195W, strain ref2 1.02 | [20] 1.02 | [21] 1.02 | [22] 1.02 | [23] 0.944 | [24] 1.02 | [25] 1.01 | [26] 1.02 | [27] 1.03 | [28] 1.02 | [29] 1.01 | [30] 1.03 | [31] 1.03 | [32] 1.01 | [33] 1.03 | [34] 1.01 | [35] 1.02 | [36] 1.03 | [37] 1.03 | [38] 1.04 | [39] 1.02 | [40] 1.02 | [41] 1.02 | [42] 1.02 | [43] 1.04 | [44] 1.01 | [45] 1.01 | [46] 1.02 | [47] 1 | [48] 1.01 | [49] 1.02 | [50] 1.03 | [51] 1.03 | [52] 1.01 | [53] 1.02 | [54] 1.01 | [55] 1.01 | [56] 1.02 | [57] 1.02 | [58] 1.02 | [59] 0.995 | [60] 0.997 | [61] 1.02 | [62] 1.02 | [63] 1.03 | [64] 0.987 | [65] 1.02 | [66] 1.02 | [67] 1.02 | [68] 1.03 | [69] 1.03 | [70] 1.07 | [71] 1.01 | [72] 1.01 | [73] 1.04 | [74] 1 | [75] 1.02 | [76] 1.01 | [77] 1.01 | [78] 1.02 | [79] 1.07 | [80] 0.989 | [81] 1.03 | [82] 1.01 | [83] 1.03 | [84] 1.02
